# Laboratory results: PubChem BioAssay (NCI)
# The panel holds about 79,000 compounds, 15% with a hit somewhere; the sample as a whole holds those more often. The source made the active and inactive calls. Rule as the data show it: active = growth inhibition above about 70%; inactive = the rest.
# Assay: NCI Yeast Anticancer Drug Screen. Data for the mec2-1 strain (AID 157)
# Details: S. cerevisiae mec2-1 strain, at 50.0 µM, hits give high values
# Experimental: Growth inhibition of yeast strains with defined genetic alterations is measured as a screen for potential anti-cancer activity. Selected strains with alterations in DNA damage repair or cell cycle control were exposed to compounds and growth inhibition was measured relative to vehicle treated controls. The strain used in this assay is mec2-1
row,Structure (SMILES),growth inhibition
1,Nc1[nH]c(=S)nc2snnc12,-6.6% (inactive)
2,CCCCCCCCCCCCCCCCCN(C)C(=O)OCC,-62.5% (inactive)
3,CCC(COCC(CC)C(=O)O)C(=O)O (stereo not given),1.1% (inactive)
4,CN(C)S(=O)(=O)c1ccc(NC(=O)OC(C)(c2ccccc2)C2CCCCC2)cc1 (stereo not given),2% (inactive)
5,O=[N+]([O-])c1cccc(C=NC23CC4CC(CC(C4)C2)C3)c1,7.45% (inactive)
6,N#CC1(c2nc3ccccc3o2)C(=O)C(=O)N(C2C3CC4CC(C3)CC2C4)C(=O)C1=O (stereo not given),6.05% (inactive)
7,CN(C)CC1OCCc2ccccc21 (stereo not given),2.9% (inactive)
8,O=C(Nc1ccccc1)Sc1nc2ccccc2s1,17.8% (inactive)
9,CCOC(=O)c1c(C)[nH]c(=S)c(C#N)c1-c1ccc(Cl)cc1,12.1% (inactive)
10,C=C(C)[C@@H]1CC=C(CO)CC1,-1.95% (inactive)
11,CCCCCCCCC(=O)O (tested in a mixture with another compound),6.75% (inactive)
12,O=C(NCCN1CCOCC1)c1ccc(I)cc1,28.9% (inactive)
13,CN1N(c2ccccc2)C(=O)C2=NC=C(C(=O)c3ccccc3)C(=N)C21C (stereo not given),-1.6% (inactive)
14,COc1ccc2cc(C(=O)c3ccccc3)c(=O)oc2c1,-20.9% (inactive)
15,CCCCCP(=O)(CCC(C)C)CC(C)C (stereo not given),7.3% (inactive)
16,Cc1ccc(NC(=O)c2ccc(Cl)cc2)cc1,1.2% (inactive)
17,CC(C)OP(=O)(OC(C)C)c1ccc2c(c1)OCCOCCOCCOCCO2,-11.3% (inactive)
18,O=C1c2ccsc2C(=O)c2sc(CO)cc21,91.2% (active)
19,CCC(C(=O)NC(C)c1ccc(-c2ccccc2)cc1)c1ccccc1 (stereo not given),7.55% (inactive)
20,O/N=C1/CCCCc2ccccc21,0.95% (inactive)

row,Structure (SMILES),growth inhibition
1,CC[N+](CC)(CC)Cc1cc2ccccc2n1C(=O)OC,-24.4% (inactive)
2,C[N+](C)(N)CCS(N)(=O)=O,-9.8% (inactive)
3,CCSc1ccc(N=[N+]([O-])c2ccc(SCC)c(Cl)c2)cc1Cl,10.8% (inactive)
4,CC(=O)Cc1nc(N)nc(Nc2ccc(Cl)c(Cl)c2)n1,13.7% (inactive)
5,CC(C)=C1CCC(CN2CCOCC2)C1=O (stereo not given),16.4% (inactive)
6,NC(=O)N/N=C/c1cccc2ccccc12,9.05% (inactive)
7,CN(C=O)C(C(=O)Nc1cccc2c(OC(=O)C(N(C)C=O)(N(C)C=O)N(C)C=O)c(N=Nc3ccc(S(=O)(=O)Nc4nccs4)cc3)cc(N=Nc3ccc(S(=O)(=O)Nc4nccs4)cc3)c12)(N(C)C=O)N(C)C=O (tested in a mixture with another compound),6.25% (inactive)
8,COc1cc(C(=O)C/C(CCC(=O)Nc2ccc(Cl)cc2Cl)=N/NC(=O)C(N)=O)ccc1O,-2.45% (inactive)
9,CCOC(=O)c1cc2c([N+](=O)[O-])cccc2[nH]1,-5.9% (inactive)
10,COc1ccc(Oc2nc(=O)n3ccccc3n2)cc1,0.65% (inactive)
11,O=C1CCC(=O)N1Cc1ccccc1N=[N+]([O-])c1ccccc1CN1C(=O)CCC1=O,-14.7% (inactive)
12,N#CC(c1ccccc1)C1CCN(Cc2ccccc2)CC1 (stereo not given),20.8% (inactive)
13,CC(CO)N1CCCCCC1 (stereo not given),-15.7% (inactive)
14,FC(F)(F)c1nc(Nc2ccccc2)c2[nH]cnc2n1,4.55% (inactive)
15,c1ccc2c(c1)ccc1c2ccc2c1cc1ccccn12,7.45% (inactive)
16,OC1CNC(=S)NC1,-10.2% (inactive)
17,CCCCCNC(=O)C(C)O (stereo not given),-8.3% (inactive)
18,O=C(O)C1C2C=CC(O2)C1C(=O)NCc1ccncc1 (stereo not given),14.7% (inactive)
19,COC(=O)/C=C(/C(=O)OC)C1(C)c2cc(C(=O)OC)c(C(=O)OC)c(N)c2C(=N)N1c1ccccc1 (stereo not given),25.9% (inactive)
20,O=C1CS(=O)(=O)CN1c1ccc(Cl)c(Cl)c1,-3.35% (inactive)
